Experimental data published in PubChem BioAssay (NCI).
This is part of a sample that, as a whole, favours compounds with a hit. Of some 79,000 tested, about 15% had one in any assay. No stated cut-off is given here; in the data, active means growth inhibition above about 70%; inactive means the rest.

Experiments:
[1] = NCI Yeast Anticancer Drug Screen. Data for the rad50 strain (AID 155);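 further: 0% = growth of vehicle-only cultures of the same strain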; details: S. cerevisiae rad50 strain growth inhibition; at 50.0 µM; active compounds read high
Outline: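 Growth of the mutant yeast was measured after compound exposure and referenced to vehicle-treated cultures.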

[2] = NCI Yeast Anticancer Drug Screen. Data for the mec2-1 strain (AID 157); details: S. cerevisiae mec2-1 strain, at 50.0 µM, active compounds read high
Outline: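 Compounds were applied to mec2-1 yeast cells. Their growth was then compared with that of vehicle-treated cultures to give growth inhibition.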

[3] = NCI Yeast Anticancer Drug Screen. Data for the sgs1 mgt1 strain (AID 161);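 further: 0% = growth of cultures given vehicle only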; details: S. cerevisiae sgs1 mgt1 strain, at 50.0 µM, active compounds read high
Outline: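 This yeast growth screen uses a strain with defined DNA-repair lesions; compound-treated growth is compared with vehicle-treated growth.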

[4] = NCI Yeast Anticancer Drug Screen. Data for the cln2 rad14 strain (AID 165);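 further: 0% = growth equal to vehicle treated cultures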; details: S. cerevisiae cln2 rad14 strain, at 50.0 µM, active compounds read high
Outline: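 Strain: cln2 rad14 yeast, altered in cell cycle control and DNA damage repair. Read-out: growth inhibition vs vehicle.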

[5] = NCI Yeast Anticancer Drug Screen. Data for the bub3 strain (AID 167); details: S. cerevisiae bub3 mutant strain, at 50.0 µM, active compounds read high
Outline: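 Whole-cell yeast assay. The mutant strain was incubated with compounds, and growth inhibition was determined by comparison with vehicle-treated cells.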

[6] = NCI Yeast Anticancer Drug Screen. Data for the mlh1 rad18 strain (AID 175); details: S. cerevisiae mlh1 rad18 strain growth inhibition; at 50.0 µM; active compounds read high
Outline: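 A repair-deficient yeast strain is exposed to test compound, and growth is scored relative to vehicle-treated controls.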

Measured: growth inhibition

CCCCC(CC)/C(C)=N/NC(N)=O (stereo not given)
inactive: [1] 4.7% | [2] 9.55% | [3] -5.3% | [4] -9.1% | [5] -1.15% | [6] -11.5%

CC(C)(C)SC(=S)SCC(=O)c1cc2ccccc2o1
inactive: [1] 35.7% | [2] 3.5% | [3] 41.4% | [4] 30.1% | [5] 40.8% | [6] 37.9%

COC1OC(CI)C(OC(=O)c2ccccc2)C(OC(=O)c2ccccc2)C1OC(=O)c1ccccc1 (stereo not given)
inactive: [1] 10.8% | [2] 21.4% | [3] 10.2% | [4] 15.2% | [5] 36.1% | [6] 33.5%

Cc1ccc(-c2oc3ccccc3c(=O)c2O)cc1
inactive: [1] 22.9% | [2] -9.9% | [3] 2.1% | [4] -5.3% | [5] 5.45% | [6] 7.65%

CC[P+](C)(Cc1ccccc1)c1ccccc1 (stereo not given)
inactive: [1] -0.75% | [2] 1.6% | [3] 22.1% | [4] -3.25% | [5] 9.45% | [6] 21.3%

Cc1nccnc1N1CCCCC1
inactive: [1] 19.7% | [2] -0.75% | [3] -5.8% | [4] 15.9% | [5] 1.9% | [6] -11.3%

Cc1nc(N=C(N)N)nc2ccccc12
inactive: [1] 3.4% | [2] -8.45% | [3] 10.7% | [4] 16.8% | [5] 2.65% | [6] 14.2%

CN1CCC(C(O)c2ccccc2)CC1 (stereo not given)
inactive: [1] 3.95% | [2] -3.8% | [3] -6.15% | [4] -24.4% | [5] 3.95% | [6] 5.5%

NC(=O)CCBr
inactive: [1] -15.3% | [2] 20.2% | [3] -5.45% | [4] -20.4% | [5] 1.3% | [6] -29.1%

C(=N\N=C\c1ccccc1)/c1ccccc1
inactive: [1] 14.7% | [2] 4.65% | [3] 3.5% | [4] -52.5% | [5] -1.15% | [6] 16.6%

CC(C)(Oc1ccc2c(=O)cc(-c3ccc(Cl)cc3)oc2c1)C(=O)Nc1c(Cl)cccc1Cl
inactive: [1] 16.4% | [2] -20.1% | [3] 6.45% | [4] -14.9% | [5] 2.75% | [6] 16.8%

Cc1c(CCCl)c(=O)n2c([nH]c3ccccc32)c1C#N
inactive: [1] 56.5% | [2] -56.5% | [3] 18.6% | [4] 5.2% | [5] -52.1% | [6] 62%

CCN(CC)CCN1c2ccccc2Sc2ccc3ccccc3c21
inactive: [1] 37.5% | [2] 0.8% | [3] 2.7% | [4] 3.4% | [5] 38.5% | [6] 58.5%

COc1ccc(/C(N=Nc2ccccc2)=N/N=C(N)N)cc1
inactive: [1] 24.3% | [2] 6.35% | [3] 12.1% | [4] -2.6% | [5] 36.9% | [6] 8.2%

OC1c2ccccc2CC1Br (stereo not given)
inactive: [1] -4.8% | [2] -3.8% | [3] -9.25% | [4] -25.4% | [5] 7.65% | [6] -8.15%

Cn1nc(-c2cccc(-c3nn(C)c(=NCCO)s3)n2)sc1=NCCO
inactive: [1] -29.8% | [2] -25.4% | [3] -51% | [4] -6.7% | [5] -28.1% | [6] -40.6%

CC1(C)S/C(=C\c2ccccc2)c2nc3ccccc3c(=O)n21
inactive: [1] -6.8% | [2] -7.2% | [3] -16.1% | [4] 2.3% | [5] -0.4% | [6] -21.4%

CC(C)(C#N)CCCCC(C)(C)C#N
inactive: [1] 3.1% | [2] 0.7% | [3] 1.2% | [4] 11.8% | [5] 12.4% | [6] 3.8%

COP(=O)(OC)C(NC(=O)C(F)(F)F)(c1ccccc1)C(F)(F)F (stereo not given)
inactive: [1] -28.1% | [2] -7.25% | [3] -37.2% | [4] -8% | [5] -16.9% | [6] -28.7%

CC(=O)Nc1cc2c(cc1Cl)-c1ccc(Br)cc1C2
inactive: [1] 6.35% | [2] -12.8% | [3] -2.25% | [4] -23.4% | [5] 0.85% | [6] -19.7%
